# Measured values published in the supplement of paper PMC6555819.
# Legend:
# Test in all cases: PBM binding z-score (relative to random genomic background probes); higher = stronger binding; sequences stand for … in GC…GCGATTGACAGCGTAGAATGAAGG
# [1] = tested on: RARb homodimer (NR concentration 270 nM)
# Method in brief: (§1)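 On custom Agilent 4×180K arrays, double-stranded probes with 34-nt variable regions carried direct-repeat seeds, single-nucleotide variants, half-site ablations or random human genomic background. Ligand-free nuclear receptor dimers were applied for 1 h, and binding was read with antibodies against each partner (one per run). Binding z-scores come from regression-normalized fluorescence, with the random background probes as reference.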
# [2] = tested on: RARg:RXRa (NR concentration 270 nM, RXRa partner concentration 90 nM)
# Method in brief: as §1
# [3] = tested on: RARg homodimer (NR concentration 270 nM)
# Method in brief: as §1
# [4] = tested on: RXRa DBDmut IVT, anti-RXR (DBD mutation: RXRa K156A/R161A, NR concentration 90 nM)
# Method in brief: as §1
# [5] = tested on: RXRa homodimer (NR concentration 180 nM)
# Method in brief: as §1
# [6] = tested on: THRa:RXRa (NR concentration 90 nM, RXRa partner concentration 90 nM)
# Method in brief: as §1
# [7] = tested on: THRa homodimer (NR concentration 90 nM)
# Method in brief: as §1
# [8] = tested on: VDR:RXRa (NR concentration 270 nM, RXRa partner concentration 90 nM)
# Method in brief: as §1
# [9] = tested on: VDR homodimer (NR concentration 270 nM)
# Method in brief: as §1
Sequence,PBM binding z-score [1],PBM binding z-score [2],PBM binding z-score [3],PBM binding z-score [4],PBM binding z-score [5],PBM binding z-score [6],PBM binding z-score [7],PBM binding z-score [8],PBM binding z-score [9]
CTATGTATGTTAAGGGGGTCATTCAGTTTGAAAG,3.92,4.71,3.61,3.03,5.44,3.91,2.88,6.64,6.32
GCTATTAGGTGAAAGGGCAACCGAATGATTCTCG,2.47,2.34,1.75,0.924,2.35,2.04,0.498,0.806,0.381
TAGCCTCGGTCATTGGGCCAGTATAGTACGCATC,1.53,1.54,2.62,-0.363,0.223,0.029,-0.772,-0.539,-0.289
CGAACTAGGCCACCAGGACAGTGAAGAGGTTGGA,0.689,0.238,0.672,-0.131,-0.0253,0.954,0.3,-0.817,-0.183
CGAACTAGGTCAGCAGGACAGTGAAGAGGTTGGA,2.84,2.91,3.91,0.0956,1.51,2,0.264,0.428,-0.272
CGCACTAGGTCATTGACAGGACAGTGAATAGTAA,2.68,4.77,4.46,2.35,2.57,2.91,1.16,2.36,1.54
CCGAGTAGGTTACGAGGGGGCATTTAGTGCGAAT,2.18,3.09,2.33,1.31,2.16,3.92,0.585,4.94,2.81
ATATGTAGGTTAGGGTCATTCCGAAAGTAGGGAA,3.13,3.89,2.85,2.61,5.22,4.18,3.01,4.54,3.59
CATACAGGGTCATCTAGGCCAGAGTAGGGACGGC,3.37,5.16,4.85,3.17,5.72,3.6,1.37,5.26,3.3
CCTAGTTGGTCAAGGTCACGCACGCTATAGGTAC,4.81,5.21,5.57,1.94,5.65,4.06,4.48,4.45,3.96
CGAACCAGGTCACCAGGACAGTGAAGAGGTTGGA,3.59,5.06,5.35,2.04,4.73,3.94,2.77,3.17,1.62
CGAACTAGGTCAAAGGACAGAGAAAGGCGACGTA,2.7,4.29,4.46,1.73,3.38,2.44,0.0564,1.54,0.391
CGAACTAGGTCAAAGGACAGCGAAAGGCGACGTA,3.05,4.13,4.72,1.85,3.19,2.46,0.406,1.47,0.311
GCTGCTAGGTCAGGTTGGTCTGCTAACGGGTACG,2.51,2.46,3.25,0.755,1.04,1.89,0.834,0.509,0.554
CGTCCAAGGTCAAGGTGAGTGAAAGAGACTCGAA,3.64,5.92,6.65,3.37,6.02,3.8,2.86,4.01,1.94
CATCCAAGGTCAAAGGTCAGTGAAGAGATGACGG,5.65,8.8,7.95,4.08,10.2,4.93,2.74,6.71,4.15
CCGCGTAGGTTACGAGGGGGCATTCAGTGCGAAT,2.04,3.34,2.15,1.51,2.28,3.95,0.24,5.31,2.58
ATTTGTAGGTTATCGGGTCATTCAGTTTGCGCAT,3.53,3.69,3.01,1.95,3.61,3.6,3.62,5.57,4.42
TAGCCTAGGTCAGATCGGGCCAGTCTACGCTATA,2.16,2.51,3.36,-0.601,1.31,4.1,-0.0683,0.668,-0.368
ATAGAAAGGTCGAAGGTGAGTATACCCACCCGAA,2.36,4.23,3.8,0.55,4.9,2,0.0452,2.88,0.757
AATACAGGGACATCGTAGGCCAGAGTACGCACAG,0.605,0.131,0.818,0.223,-0.000453,1,0.426,-0.0914,0.53
CCGAGTAGGTTACGAGGGGGTATTCAGTGCGAAT,1.15,1.98,1.63,0.847,1.17,2.6,0.46,2.95,1.11
CGAACTAGGTCACCAGGACAGTGACGAGGTTGGA,3.61,4.59,5.52,1.22,3.43,3.55,1.99,2.13,0.698
TCTCGGAGGACACGAAAGGGCAGAGCTCGACATC,2.21,1.52,2.06,0.584,0.474,1.76,0.0765,-0.0327,-0.17
